Bioassay records (PubChem)
Most compounds without a hit are left out; they make up all but 2.8% or so of the library.
Fam108B counter = mouse Fam108B serine hydrolase inhibitors, primary screen, counter-screen for RBBP9 inhibitor project, biochemical, fluorescence polarization; inhibition, % at 9.51 µM; AID 1947, 2009; recombinant Fam108B, FP-Rh probe fluorescence polarization; hit rate 0.33% among 300,000;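 active means inhibition above the screen mean inhibition plus 3 SD, computed separately per campaign, cut at about 18% in these data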;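 further: inhibitors lower polarization as less probe binds the enzyme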
PAFAH1B2 inh = PAFAH1B2 enzyme inhibitors, primary screen, biochemical, fluorescence polarization, human | hit rate 1.2% among 340,000 | AID 492953, 2010 | recombinant PAFAH1B2, FP-rhodamine activity probe | inhibition, % at 3.39 µM | Platelet-activating factor acetylhydrolase IB subunit alpha2 (Homo sapiens), P68402;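 active means inhibition above the mean of all tested compounds plus 3 SD, cut at about 24% in these data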
Target sequence (P68402 whole entry, looked up): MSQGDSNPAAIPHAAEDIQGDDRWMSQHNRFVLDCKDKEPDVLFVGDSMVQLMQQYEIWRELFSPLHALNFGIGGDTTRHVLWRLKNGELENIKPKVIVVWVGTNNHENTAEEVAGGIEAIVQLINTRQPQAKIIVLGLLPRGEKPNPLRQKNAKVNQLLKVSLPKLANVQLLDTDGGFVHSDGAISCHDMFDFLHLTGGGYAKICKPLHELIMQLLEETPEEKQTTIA
PAFAH2 FP inh = PAFAH2 enzyme inhibitors, primary screen, biochemical, fluorescence polarization, human. recombinant PAFAH2, FP-rhodamine activity probe. Platelet-activating factor acetylhydrolase 2, cytoplasmic (Homo sapiens), Q99487. hit rate 0.99% among 340,000. inhibition, % at 3.39 µM;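 active means inhibition above the mean over all tested compounds plus 3 SD, cut at about 30% in these data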;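 further: inhibitors block probe labeling of enzyme so polarization drops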
pPAFAH FP inh = pPAFAH enzyme inhibitors, primary screen, biochemical, fluorescence polarization, human; Platelet-activating factor acetylhydrolase (Homo sapiens), Q13093; recombinant pPAFAH, FP-rhodamine probe fluorescence polarization; inhibition, % at 3.39 µM; hit rate 1.5% among 330,000; AID 463082, 2010;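 active means inhibition above the mean inhibition across the screen plus 3 SD, cut at about 25% in these data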;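 further: inhibitors block binding of the rhodamine activity-based probe so polarization drops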
Target sequence (Q13093 whole entry, looked up): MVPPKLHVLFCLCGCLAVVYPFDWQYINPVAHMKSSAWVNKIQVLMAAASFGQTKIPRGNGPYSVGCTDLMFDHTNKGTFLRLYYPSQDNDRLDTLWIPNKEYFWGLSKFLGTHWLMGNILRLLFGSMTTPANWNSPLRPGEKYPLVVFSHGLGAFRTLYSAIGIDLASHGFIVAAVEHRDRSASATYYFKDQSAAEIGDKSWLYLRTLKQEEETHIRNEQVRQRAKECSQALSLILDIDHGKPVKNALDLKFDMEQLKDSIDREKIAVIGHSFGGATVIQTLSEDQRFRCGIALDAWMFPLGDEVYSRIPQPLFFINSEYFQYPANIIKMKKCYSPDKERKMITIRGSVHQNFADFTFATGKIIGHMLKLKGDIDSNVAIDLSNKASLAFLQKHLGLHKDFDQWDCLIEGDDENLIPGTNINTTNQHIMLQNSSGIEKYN
PME-1 primary = PME-1 inhibitors via competitive probe labeling, primary screen, biochemical, fluorescence polarization, FP-Rh probe, HTS; Protein phosphatase methylesterase 1 (Homo sapiens), Q9Y570; recombinant PME-1; inhibition, % at 5.9 µM; hit rate 0.53% among 320,000;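 active means inhibition above the campaign mean of all compounds plus 3 SD, cut at about 26% in these data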;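 further: competitive labeling of PME-1 active site by serine hydrolase directed probe; inhibitors block probe labeling so polarization falls and inhibition rises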
PAFAH1B3 inh = PAFAH1B3 enzyme inhibitors, primary screen, biochemical, fluorescence polarization, human. recombinant PAFAH1B3, FP-rhodamine probe. hit rate 0.28% among 340,000. inhibition, % at 3.39 µM. Platelet-activating factor acetylhydrolase IB subunit alpha1 (Homo sapiens), Q15102;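 active means inhibition above the screen-wide average of all tested compounds plus 3 SD, cut at about 25% in these data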
PAFAH2 FP conf = PAFAH2 enzyme inhibitors, confirmation, biochemical, fluorescence polarization, human | recombinant PAFAH2, FP-rhodamine activity probe | inhibition, % at 3.39 µM | hit rate 65% among 2,300 | shares compounds with PAFAH2 FP inh;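 active means mean inhibition over three repeats above a set limit taken from the earlier primary screen, cut at about 30% in these data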;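 further: inhibitor blocks binding of rhodamine activity probe so polarization falls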
A number is an active result; i = inactive; nt = no result given.

SMILES	Fam108B counter	PAFAH1B2 inh	PAFAH2 FP inh	pPAFAH FP inh	PME-1 primary	PAFAH1B3 inh	PAFAH2 FP conf
COc1cccc(/C=C/C(=O)OCC(=O)NCc2ccc3c(c2)OCO3)c1	nt	i	35.2	i	nt	i	i
Cc1cc(N/N=C/c2ccc3c(c2)OCO3)nc2ccccc12	i	i	i	i	i	i	nt
C[n+]1c(-c2ccc(C=NNC(=O)c3ccc(C(=O)NN=Cc4ccc(-c5cn6ccccc6[n+]5C)cc4)cc3)cc2)cn2ccccc21	nt	i	i	nt	nt	i	nt
O=C(COC(=O)C1CC2C=CC1C2)Nc1cccc(S(=O)(=O)N2CCOCC2)c1 (configuration not stated)	i	i	40.8	i	i	i	i
Cc1cccc(OCC(=O)N(C)CC(=O)Nc2cccc(F)c2)c1C	nt	i	i	i	i	i	nt
Cc1ccc(NC(=O)COC(=O)c2cccnc2Cl)cc1S(=O)(=O)N1CCCCC1	i	i	52.8	i	i	i	33.7
O=C(Oc1ccc(N(Cc2cccs2)C2=NS(=O)(=O)c3ccccc32)cc1)c1ccccc1Cl	i	i	i	i	i	i	nt
CC(C)(C)c1ccc(/C=C2\Oc3cc(O)ccc3C2=O)cc1	i	i	47.5	i	i	i	35.7
Cc1cccc(NC(=O)C2CCN(S(=O)(=O)c3ccc4ccccc4c3)CC2)n1	i	i	i	i	i	i	nt
COc1cccc(C(=O)OCC(=O)NCCc2ccccc2)c1OC	i	i	57.7	i	i	i	44.0
Oc1ccccc1/C=N/NC(=S)NC1CC2C=CC1C2 (configuration not stated)	i	i	57.2	i	i	i	i
O=C(COC(=O)/C=C/c1ccccc1)Nc1cc(C(F)(F)F)ccc1N1CCOCC1	i	i	55.6	i	i	i	57.4
COc1ccc(C(=O)CCC(=O)N2CCN(c3cc(C)ccc3C)CC2)cc1	i	i	i	i	i	i	nt
O=C(COC(=O)c1n[nH]c2ccccc12)Nc1cccc(S(=O)(=O)N2CCOCC2)c1	nt	i	50.2	nt	nt	i	32.3
Cc1cccc(C(=O)O/N=C(\N)CS(=O)(=O)c2ccccc2)c1	i	i	43.9	i	i	i	36.4
O=C(O)CCC1c2cc3c4cc2OC2Oc5cc6c(cc51)C(CCC(=O)O)c1cc5c7cc1OC(O6)c1cc6cc(c1)Oc1cc(cc(C(=O)O)c1)Oc1cc8cc(c1)C(Oc1cc(c(cc1C5CCC(=O)O)C3CCC(=O)O)OC(O4)c1cc(cc(c1)Oc1cc(cc(C(=O)O)c1)O8)Oc1cc(cc(C(=O)O)c1)Oc1cc(cc2c1)Oc1cc(cc(C(=O)O)c1)O6)O7 (configuration not stated)	i	nt	nt	i	i	nt	nt
O=C(NCCC1=CCCCC1)C1CCN(S(=O)(=O)c2ccccc2C(F)(F)F)CC1	i	i	i	i	i	i	nt
Cc1cnc(C(=O)OCC(=O)Nc2cc(S(=O)(=O)N3CCCCC3)ccc2Cl)cn1	i	i	i	i	i	i	nt
Oc1ccccc1C=NNC(=S)Nc1ccc(F)cc1	nt	i	i	nt	nt	i	nt
O=C(NCc1ccco1)C1(c2ccccc2)CCCC1	i	i	i	i	i	i	nt
CCCC[C@H]1COCCS(=O)(=O)N1Cc1cccc(F)c1	i	i	i	i	i	i	nt
Cc1ccc(-c2csc(/C(C#N)=C(\O)CCl)n2)cc1	nt	i	33.5	nt	nt	i	31.1
Cc1cccc(C(C)C)c1NC(=O)COC(=O)CN1C(=O)C2CC=CCC2C1=O (configuration not stated)	i	i	53	i	i	i	37
CCOc1cccc(CNn2cnnc2)c1OCc1ccccc1Cl	i	i	i	i	i	i	nt
Cc1cccc(C(=O)NNC(=O)c2ccccc2O)c1	i	i	35.0	i	i	i	i
SMILES	Fam108B counter	PAFAH1B2 inh	PAFAH2 FP inh	pPAFAH FP inh	PME-1 primary	PAFAH1B3 inh	PAFAH2 FP conf
Cc1ccc(S(=O)(=O)/N=C(\CN2CCCCC2)N2CCOCC2)cc1	i	i	i	i	i	i	nt
COc1ccc(C(=O)Cn2cc[n+](C)c2)cc1	i	i	i	i	i	i	nt
O=C(COC(=O)c1ccccc1Br)NC1CCCC1	i	i	51.9	i	i	i	35.0
COC(=O)N1C(=O)[C@@](c2ccccc2)(C2CCCC2)N1C(=O)OC	i	i	i	i	i	i	nt
COc1cc(SC)ccc1C(=O)OCC(=O)NC1CCCC1	i	i	68.3	i	i	i	57.4
CC1CCCC(NC(=O)COC(=O)[C@@H](NC(=O)c2ccccc2Cl)C(C)C)C1C (some centres not stated)	nt	i	i	i	nt	i	nt
CCc1ccccc1NC(=O)COC(=O)c1cccs1	i	i	80	i	i	i	76
CN1CCN(C(=O)c2ccccc2NS(=O)(=O)c2ccc(F)cc2)CC1	nt	i	i	i	i	i	nt
NC(=O)COC(=O)c1ccccc1SCC(=O)NC1CCCCCC1	i	i	61.4	i	i	i	49.5
COc1cc(OC)c(C(=O)OCC(=O)NCC2CCCCC2)cc1OC	nt	i	51.2	nt	nt	i	42.9
CN(C)S(=O)(=O)c1ccc(C(=O)N2CCN(S(=O)(=O)c3ccc4c(c3)OCCO4)CC2)cc1	nt	i	45.5	nt	nt	i	41.1
CSc1nc2[nH]c(=O)n(O)c(=O)c2n1Cc1ccccc1	nt	i	37	nt	nt	i	i
CC1CCCCC12NC(=O)N(CC(=O)Nc1cccc(S(=O)(=O)N3CCCCC3)c1)C2=O (configuration not stated)	nt	i	i	i	i	i	nt
CC(=O)c1ccc2c(c1)C1C=CCC1C(c1ccc(S(=O)(=O)N3CCOCC3)cc1)N2 (configuration not stated)	i	i	i	i	i	i	nt
CCCNC(=O)C1CN(C(=O)c2nn(Cc3ccccc3)c(=O)c3ccccc23)c2ccccc2O1 (configuration not stated)	nt	i	i	i	i	i	nt
O=c1[nH]nc(CNc2ccc(C(F)(F)F)cc2)c2ccccc12	i	i	50	i	i	i	34
COc1ccc2c(=O)c3c(=O)n(-c4ccccc4)c(-c4ccc(C)cc4)nc3oc2c1	i	i	i	i	i	i	nt
COc1cc(OC)c(C(=O)OCC(=O)NC2CCCC2)cc1OC	i	i	51.7	i	i	i	38.6
O=C(COC(=O)/C=C/c1ccc(Cl)cc1)NC1CCCCCC1	nt	i	79	i	i	i	71
O=C(OCC(=O)N1CCCc2ccccc21)c1cc(S(=O)(=O)N2CCOCC2)ccc1O	nt	i	73.1	i	i	i	62.6
CC(C)NC(=O)COC(=O)c1cccc(NS(=O)(=O)/C=C/c2ccccc2)c1	i	i	37.5	i	i	i	i
Cc1cccnc1NC(=O)CSc1ncnc2sc(C)c(C)c12	i	i	i	i	i	i	nt
O=C(N/N=C/c1cc(Cl)cc(Cl)c1O)c1ccncc1	i	i	i	i	i	i	nt
O=C(COC(=O)c1c[nH]c2ccccc12)Nc1ccc([N+](=O)[O-])cc1	nt	i	73	i	i	i	73
